The values that follow come from PubChem BioAssay (NCI).

The panel holds about 83,000 compounds, 20% with a hit somewhere; the sample as a whole holds those more often.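 Note: values are percent growth. 100 is the growth of untreated cells, values between 100 and 0 indicate rising inhibition; between -100 and 0 indicates cell death.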 A number with no mark means an inactive call. Active and inactive are the calls of the source. Rule for the calls: active = growth percent below 10; inactive = the rest.

Test systems include T-47D breast; BT-549 breast; MDA-MB-435 melanoma; SW-620 colon; MCF7 breast; HCT-116 colon; HCC-2998 colon; KM12 colon.
Holding throughout (test): NCI-60 one-dose screen, 48 h (100 = growth as untreated, 0 = no growth, -100 = all killed)
Common to all, as to details: 10 µM unless noted

For the compound `COc1ccccc1C(=O)Nc1cccc(NC(=O)c2ccoc2C)c1`, the growth in the test with T-47D breast is 45.1%; in the test on BT-549 breast it was 44%; in the test with MDA-MB-435 melanoma it was -15.8% (active); with SW-620 colon, 28.2%; with MCF7 breast, 24.6%; in the test with HCT-116 colon, 15.3%. For the same compound, the growth is 67.2% in the test on HCC-2998 colon and 21.1% in the test on KM12 colon.
`O=C1c2cccc3cccc(c23)C(=O)N1C/C=C/c1ccc2c3c(cccc13)C(=O)N(CCO)C2=O`: the growth in the test with T-47D breast was 76.7%; in the test on BT-549 breast, 40.3%; in the test on MDA-MB-435 melanoma it was 94.4%; in the test on SW-620 colon it was 81.8%; with MCF7 breast, 80.1%; in the test with HCT-116 colon, 76%. In addition, the growth in the test on HCC-2998 colon is 85.7%; with KM12 colon, 76.2%.
With `Cc1ccc(S(=O)(=O)N2CCC(=O)c3ccccc32)cc1`, the growth with T-47D breast was 78.7%; with BT-549 breast, 65.6%; in the test with MDA-MB-435 melanoma it was 6.12% (active); with SW-620 colon it was 44.7%; with MCF7 breast it was 40.5%; with HCT-116 colon it was 59.4%. Further, the growth is 83.8% in the test on HCC-2998 colon and 33.5% with KM12 colon.
Turning to `O=C(N/N=C\c1ccccc1S(=O)(=O)O)N/N=C/c1ccccc1S(=O)(=O)O`, the growth was 102% with T-47D breast; 118% in the test on BT-549 breast; 105% in the test on MDA-MB-435 melanoma; 91.9% with SW-620 colon; 93.4% in the test with MCF7 breast; 106% with HCT-116 colon. The growth in the test on HCC-2998 colon is 104%; with KM12 colon, 94.1%.
On to `O=C1/C(=C/c2ccccc2F)CN(C(=O)C(Cl)Cl)C/C1=C\c1ccccc1F`, for which the growth was -7.38% (active) with T-47D breast; -46.5% (active) with BT-549 breast; -56.8% (active) in the test on MDA-MB-435 melanoma; -76.9% (active) in the test on SW-620 colon; -49% (active) with MCF7 breast; -90.3% (active) in the test with HCT-116 colon. For the same compound, the growth with HCC-2998 colon was -76.9% (active); in the test on KM12 colon, -51.7% (active).
Turning to `COc1ccc(C(=O)c2cc3c(N)c(C(=O)Nc4ccccc4)sc3nc2C)cc1`, the growth in the test on T-47D breast was 39%; in the test with BT-549 breast it was 60.6%; with MDA-MB-435 melanoma it was -5.47% (active); in the test on SW-620 colon, 28.2%; in the test on MCF7 breast, 20.7%; with HCT-116 colon, 13.4%. Moreover, the results for the growth in the test with HCC-2998 colon and with KM12 colon were 19% and 14.9%, respectively.
For `CN(Cc1ccccc1)c1nc(Cl)c(C2CC(c3ccccc3)=NN2c2ccccc2)s1` (stereo not given), the growth was 71.9% with T-47D breast; 118% with BT-549 breast; 98% in the test on MDA-MB-435 melanoma; 101% in the test with SW-620 colon; 82.4% in the test with MCF7 breast; 77.7% in the test with HCT-116 colon. Further, the growth in the test on HCC-2998 colon was 93%; with KM12 colon it was 89.7%.
As for `COc1ccc2cc(-c3ccnc4c(N=Nc5ccc(Cl)cc5)c(N)nn34)ccc2c1`, the growth with T-47D breast was 94.5%; in the test on BT-549 breast it was 99.9%; in the test with MDA-MB-435 melanoma it was 105%; in the test with SW-620 colon, 101%; with MCF7 breast, 97.3%; in the test on HCT-116 colon, 99.7%. For the same compound, the figures for the growth in the test on HCC-2998 colon and in the test on KM12 colon were 97.6% and 103%, respectively.
Regarding `CC/C=C\C[C@H](O)C/C=C1/C(=O)C=C[C@@H]1C/C=C\CCCC(=O)O`, the growth was 12% in the test with T-47D breast; 46.2% with BT-549 breast; 36.9% in the test on MDA-MB-435 melanoma; 49.6% with SW-620 colon; 13.9% with MCF7 breast; 8.9% (active) in the test on HCT-116 colon. Further, the growth is 57.7% with HCC-2998 colon and 41.6% with KM12 colon.
Consider `CCN1C(=O)N(CC)C2C1N=C(SCc1ccc(Cl)cc1)N2/N=C/C=C/c1ccccc1OC` (stereo not given), for which the growth in the test on T-47D breast is 41.6%; with BT-549 breast, 106%; with MDA-MB-435 melanoma, -16.9% (active); with SW-620 colon, 74.8%; in the test with MCF7 breast, 13.5%; with HCT-116 colon it was 37%. Besides, the figures for the growth in the test with HCC-2998 colon and with KM12 colon were 85.9% and 64.6%, respectively.
Turning to `C=C(C)[C@@H]1CC[C@]2(C(=O)N3CCN(C)CC3)CC[C@]3(C)[C@H](CC[C@@H]4[C@@]5(C)CC[C@H](OC(=O)c6ccccc6C(=O)O)C(C)(C)[C@@H]5CC[C@]43C)[C@@H]12`, the growth in the test with T-47D breast was 102%; with BT-549 breast, 111%; in the test with MDA-MB-435 melanoma it was 99.3%; in the test with SW-620 colon, 101%; in the test on MCF7 breast, 96.4%; with HCT-116 colon, 90.8%. The growth in the test with HCC-2998 colon and with KM12 colon was 106% each time.
On to `Cc1ccc(C(=O)Nc2cccc(C#Cc3cccc4[nH]nc(N)c34)c2)cc1C(F)(F)F`, for which the growth in the test with T-47D breast is 46.3%; in the test with BT-549 breast, 86.6%; with MDA-MB-435 melanoma, 62.4%; in the test with SW-620 colon, 65.4%; in the test on MCF7 breast, 59.8%; in the test on HCT-116 colon it was 25.2%. Further, the values for the growth with HCC-2998 colon and in the test on KM12 colon were 51% and 64.3%, respectively.
Consider `Cc1nc2c(=O)nc3s/c(=C\c4ccco4)c(=O)n3c2nc1C`, for which the growth with T-47D breast was 94.3%; in the test on BT-549 breast it was 110%; in the test with MDA-MB-435 melanoma, 94.1%; with SW-620 colon, 111%; in the test on MCF7 breast, 96.4%; in the test on HCT-116 colon, 101%. The growth is 97.2% in the test with HCC-2998 colon and 105% in the test with KM12 colon.
On to `C[C@H](C(=O)N(CCc1ccc(Cl)c(Cl)c1)Cc1cncs1)[C@@H]1CC[C@H](C[C@H](C)n2cc(CN3CCC(c4ccc(Cl)cc4)CC3)nn2)O1`, for which the growth in the test with T-47D breast was 86.6%; in the test on BT-549 breast it was 95.1%; with MDA-MB-435 melanoma, 98.3%; in the test with SW-620 colon, 97.5%; with MCF7 breast, 85.8%; with HCT-116 colon, 92.5%. Further, the growth in the test on HCC-2998 colon was 112%; in the test on KM12 colon, 105%.
As for `CC1=C(CCC(C)NCc2ccc(OCCCN3CCCCC3)cc2)C(C)(C)CCC1` (stereo not given), the growth is -64.8% (active) with T-47D breast; -63.9% (active) in the test with BT-549 breast; -93.8% (active) in the test on MDA-MB-435 melanoma; -80.3% (active) with SW-620 colon; -58.4% (active) in the test with MCF7 breast; -85.3% (active) in the test with HCT-116 colon. Moreover, the growth is -84.3% (active) in the test with HCC-2998 colon and -80% (active) in the test with KM12 colon.
